Drawing on ChEMBL document CHEMBL4513216, “Probing the Open Global Health Chemical Diversity Library for Multistage-Active Starting Points for Next-Generation Antimalarials” (ACS Infect Dis, 2020), this text covers INHIBITION for 109 molecules.

The campaign covered roughly 69,000 compounds. About 8,600 (12%) showed an effect of 50% or more. Shown is part of a subset that was picked to be rich in strong results.

For this test, the system named is Plasmodium berghei. Kind of test: Screen against P. berghei liver stage (PbLuc), transformed with Luciferase, at 10uM. To be noted: tested at 10 uM. Format: functional, HepG2.
With `Cc1nc(CNC(C)c2cccc(N3CCCC3=O)c2)cs1` (centres undefined), the INHIBITION is reported as 22.7%. The figure for `CS(=O)(=O)NCCCNCc1cc(F)ccc1Br` is 30.2%; for `CC(C)CN1CC[C@@H]2[C@@H]1CCN2C(=O)N(C)C` it is 3.88%; for `CCCS(=O)(=O)NC1CCc2c(ccc(=O)n2CC2CC2)C1` (centres undefined) it is 43.9%.

Take `O=C1CCCN1Cc1nnc(SCc2ccc3c(c2)CCC3)o1`: the INHIBITION is 13.2%. For the molecule `Cn1cc(CN(C(=O)c2ccc(O)c(Cl)c2)C2CC2)cn1`, the INHIBITION amounted to 21.3%. As for `CNc1nc(C2CCN(C(=O)CC3CCCC3)C2)nc2c1CN(C)CC2` (centres undefined), the INHIBITION was 67.7%. Consider `N#Cc1cccc(CN2CC[C@@H]3[C@@H]2CC(=O)N3Cc2ccncc2)c1`, for which the INHIBITION is 29.9%.

With `Cn1cc(C(=O)N2CCN(Cc3ccsc3)CC2)cn1`, the INHIBITION is -2.825%. In the case of `Cc1cc(N2CCOC(C)(C(=O)N(C)C)C2)ncn1` (centres undefined), the INHIBITION came to 37.8%.

`CCc1ccc(CN2CCC3(CC2)NC(=O)CC3c2ccncc2)o1` (centres undefined): the INHIBITION is given as 21.6%. Take `c1cc(CN2CCOCC3(CCN(C4CCOCC4)C3)C2)ccn1` (centres undefined): the INHIBITION is given as 52.2%. Consider `COCCCNC(=O)c1cc(-c2cnc(N(C)C)nc2)cn1CC1CC1`, for which the INHIBITION was -22.1%. `CN(Cc1ccco1)[C@@H]1CN(Cc2ccncc2)C[C@@H]2CCCO[C@@H]21`: the INHIBITION was found to be 23.5%. With `COc1ccccc1CN1CC(O)CN(S(=O)(=O)C(C)C)CC1=O` (centres undefined), the INHIBITION was 28.3%. `Cc1cc(CNC2CCc3nc(C(C)C)nn3C2)on1` (centres undefined): the INHIBITION amounted to 11.3%. Consider `CCCn1cc(Cl)c(C(=O)N2C[C@@H](O)[C@H](NC(C)=O)C2)n1`, for which the INHIBITION is given as 0.65%.

For the molecule `c1c[nH]c(-c2cn(CCSc3cnn[nH]3)nn2)n1`, the INHIBITION is 33.2%.

For `COCCN(C)C(C)c1cccc(S(N)(=O)=O)c1` (centres undefined), the INHIBITION is listed as -29.8%. On to `Cc1cccc(NC(=O)N2CCC(CO)(Nc3ccccc3)CC2)c1`, for which the INHIBITION worked out at -15.96%. For `CC(=O)N1CCC(c2cncc(Oc3ccccc3)n2)CC1`, the INHIBITION turned out to be 41.5%.

In the case of `CCc1nc(C2CCCN(C(=O)c3cc(C(C)C)[nH]n3)C2)no1` (centres undefined), the INHIBITION is recorded as 21.6%. For `Cc1cc(C)n(CC(=O)N2CCCCC2CCc2cccs2)c(=O)n1` (centres undefined), the INHIBITION is listed as 31.2%. With `Cc1cc(C)n(CC2CCCCN2C(=O)CCc2ccncc2)n1` (centres undefined), the INHIBITION was 4.52%. On to `Cc1noc(OCc2ccc(C#N)cc2)n1`, for which the INHIBITION amounted to 64.5%. As for `COc1cc(N2C[C@@H]3COC[C@@H](Cc4nc(C)no4)[C@@H]3C2)ncn1`, the INHIBITION is 65.7%. In the case of `CCN1CC2(CC1=O)CN(Cc1ccco1)CCN(C(=O)C(C)C)C2` (centres undefined), the INHIBITION was found to be 57.4%. Next, `CCOC(=O)c1nc(CC(=O)Nc2ccccc2)no1`: 45.5%; `CCc1ccc(CN2CCc3ncnc(N4CCOCC4)c3CC2)o1`: 12.7%.

With `CSc1ccsc1C(=O)N1CCN(CC(C)(C)O)CC1`, the INHIBITION is recorded as 25.3%.

Turning to `Cc1ccc(C(C)N(C)Cc2nc3c(cnn3C)c(=O)[nH]2)c(C)c1` (centres undefined), the INHIBITION was 8.315%. With `CSCC(CCO)NC(=O)c1cccc(Cl)c1F` (centres undefined), the INHIBITION stood at 36.4%. Take `COc1cc(C(=O)NCc2cc(N3CCOCC3)ncn2)ccn1`: the INHIBITION was 63.7%. Regarding `CCc1ccc(C(=O)N2CCC3(CCC(=O)N(CCN(C)C)C3)CC2)[nH]1`, the INHIBITION amounted to 70.4%. On to `CC(=O)N1CCCn2nc(CNS(=O)(=O)Cc3ccccc3)cc2C1`, for which the INHIBITION came out at -3.83%. With `COc1ccc(Cl)cc1CS(=O)(=O)Cc1noc(C)n1`, the INHIBITION turned out to be 34.7%.

As for `CCc1cccc(CC(=O)NC2CCN(C(=O)NC(C)(C)C)CC2)c1`, the INHIBITION turned out to be 12.6%. As for `CCC(NC(=O)CC1CCN(C(C)C)CC1)c1cn2cccnc2n1` (centres undefined), the INHIBITION worked out at 51.3%.

On to `NC(=O)c1csc(N2C[C@@H](CN3CCC(O)CC3)[C@@H](CO)C2)n1`, for which the INHIBITION was 19.6%. The figure for `CCc1oc(C(=O)NC(C)Cc2cnccn2)cc1CN1CCCC1` (centres undefined) is 30%; for `CCc1nc(CSc2nnc(N)n2C2CC2)no1` it is 42.1%; for `O=C(Cc1cccc(F)c1)NCCCNC(=O)c1cccc(O)c1` it is -29.7%. The figure for `CCOCc1cnc2n1CCN(C(=O)Cc1cccs1)C2C` (centres undefined) is 34.6%; for `CN(Cc1ccc(C(=O)Nc2sccc2C#N)cc1)Cc1ccno1` it is 15.9%; for `CS(=O)(=O)CCn1ccc(NC(=O)Cc2cccc(Cl)c2)n1` it is 16.5%. The figure for `CC(=O)N1CCO[C@@H]2CN(C(=O)NCc3ccccc3)CC[C@@H]2C1` is 51.2%; for `O=C(Nc1nnc[nH]1)C(c1cccc(F)c1)N1CCOCC1` (centres undefined) it is 52.6%. As to `Cc1nn(C)cc1-c1ccnc(N(C)Cc2cccs2)n1`, the INHIBITION was 35.5%.

For `CCN(C)c1ncnc2c1CCN(Cc1nccs1)CC2`, the INHIBITION is reported as -37.8%.

`c1coc(-c2[nH]c3ncccc3c2CN2CCCOCC2)c1`: the INHIBITION was determined as 50.1%. The figure for `CCCSCC(=O)Nc1ncn(CC(=O)NCc2ccccc2)n1` is 12.2%. For `CCn1cc(CNc2ccc(N(C)CCOC)cn2)cn1`, the INHIBITION is 57.2%. For the molecule `Cc1c(C(=O)NC(C)C)nnn1-c1cccc(C(F)(F)F)c1`, the INHIBITION was 15.2%. For `COCCNC(=O)c1ccc2c(=O)n3c(nc2c1)CCCCC3`, the INHIBITION is given as 40.8%. The figure for `CS(=O)(=O)N1CCC2(CC1)NCCn1c(-c3ccccc3)cnc12` is -0.554%; for `Cc1ncsc1CN1CCC2(CC1)CC(=O)N(Cc1ccc(Cl)cc1)C2` it is -16%. Next, `Nc1nc2c(c(N3CCC(CCn4cccn4)CC3)n1)CCNCC2`: 31.4%; `CCc1noc(C2CCCCN2C(=O)c2nnc3ccccc3n2)n1` (centres undefined): 62.4%; `Cc1nn(CC(=O)Nc2ccon2)cc1Br`: 20.1%.

With `Cc1cccc(CNCC2COC3(CCCC3)O2)c1C` (centres undefined), the INHIBITION came out at 50%. For the molecule `CCC(C)c1cc(C(=O)N(CC(=O)NC)c2cccc(F)c2)on1` (centres undefined), the INHIBITION was 3.04%. As for `COCCOC1CCN(C(C(=O)O)c2ccc(F)c(Cl)c2)CC1` (centres undefined), the INHIBITION is reported as 23.9%. For the molecule `Cc1cn2nc(N(C)C3CCCN(c4cccnn4)C3)sc2n1` (centres undefined), the INHIBITION came out at 11.5%. For the molecule `CC(CNC1CCN(Cc2ccncc2)CC1)c1ccc(F)cc1F` (centres undefined), the INHIBITION is given as -0.275%. For the molecule `Cn1c(C(=O)Nc2nc[nH]n2)cc2ccccc21`, the INHIBITION came out at 41.9%. Next, `CSCc1ccc(N(C)CC2CCCN(C(C)C)C2)nc1` (centres undefined): -43.1%; `Cc1cc(C(=O)N2CCCC3(COCCN(c4ncccn4)C3)C2)[nH]n1` (centres undefined): 33.4%.

As for `Cc1cnn(CC2CCCN2CC(=O)NC2CCN(C3CC3)CC2)c1` (centres undefined), the INHIBITION amounted to -42.3%. As to `Cc1n[nH]c(C2CN(C(=O)c3cc4c(s3)CCCC4)CCO2)n1` (centres undefined), the INHIBITION worked out at -1.14%. Next, `COc1ccc(CN2CCC3(CC2)CCN(CC(C)C)C3=O)cc1`: 13.2%. The figure for `CCC(C)N1Cc2c(C(=O)N3CCCC3)nn(C)c2C1` (centres undefined) is 23.1%. The figure for `Cc1noc(C)c1CC(=O)NCC1(O)CCCN(c2ccccn2)C1` (centres undefined) is 14.6%; for `O=C(c1csnn1)N1CCc2[nH]nc(COc3cccc(Cl)c3)c2C1` it is 73%; for `CC(C)c1cc(C(=O)NCC2CCCN(c3ncccn3)C2)n(C)n1` (centres undefined) it is 70%.

Turning to `O=C(c1nccc2ccccc12)N1CCCCC1Cn1cccn1` (centres undefined), the INHIBITION stood at 3.73%. Next, `CN(C1CCN(c2ccccn2)CC1)S(=O)(=O)c1ccccc1F`: 21.5%. Next, `Cc1nn(Cc2ccc(F)cc2)c2[nH]nc(N)c12`: 78.2%. As to `Cc1csc(NC(=O)[C@@H]2C[C@H]3[C@H](CCN3S(C)(=O)=O)O2)n1`, the INHIBITION is 61.3%. For the molecule `CC(=O)N1CCC(c2nc3ccc(NC4CCC4)cn3n2)CC1`, the INHIBITION is given as 9.51%.

Take `CCN(CC)CCNC(=O)c1ccc(-n2ccc3ccccc32)s1`: the INHIBITION amounted to 75.1%. For `CC(C)CC(c1nc(-c2cnn(C)c2)no1)N1CCCCC1=O` (centres undefined), the INHIBITION came to 38.7%. Consider `CCN(Cc1c(C)nn(CC)c1C)S(=O)(=O)c1cnn(C)c1`, for which the INHIBITION was found to be 11.8%.

For the molecule `Cc1noc(C)c1CN1CCc2cnn(C)c2C1COCC1CC1` (centres undefined), the INHIBITION is listed as 23.3%. As to `O=C(NCc1csc(Br)c1)N1CCOCC1`, the INHIBITION was -6.865%. With `O=C(NCC(F)(F)F)NC1CCCc2c1cnn2CCO` (centres undefined), the INHIBITION is recorded as 37.1%. On to `Nc1ccc(CC2CCCN(Cc3c[nH]cn3)C2)nn1` (centres undefined), for which the INHIBITION came to -4.87%. The figure for `CN1CCCN(c2nc(C3CCCC3)nc3c2cnn3C)CC1` is 26.4%.

As for `O=C(Cn1nc2ccccc2n1)N1CCCn2cncc2C1`, the INHIBITION was 1.37%. Turning to `COc1cc(CNC(C)c2ccc(F)c(F)c2)cc2c1OCCO2` (centres undefined), the INHIBITION was 66.7%. Next, `Cc1cc2c(cc1C)OC1(C=C2)CCN(CC(=O)N2CCOCC2)CC1`: 19.5%; `CN(C)c1ccc(-c2cc(=O)n3c(n2)CCCCC3)cc1`: 35.1%; `CC(C)C(=O)N1CCN(Cc2csc(-c3ncccn3)n2)CC1`: 41.8%.

For `O=C(C1CCS(=O)(=O)CC1)N1CCC(c2ccc(F)cc2)C1` (centres undefined), the INHIBITION came out at -9.51%. Regarding `CC(C)N1CCN(C(=O)Nc2cnc3c(cnn3C(C)C)c2)CC1`, the INHIBITION is recorded as 27.6%.

For the molecule `CCOc1cc(CNCc2nc(C)cc(=O)[nH]2)c(Cl)cc1OC(C)C`, the INHIBITION was 39.6%. Take `CCCN1CCN(C(=O)c2cncnc2C)[C@H]2CS(=O)(=O)C[C@H]21`: the INHIBITION was determined as 51.2%.

For `CN(Cc1cc[nH]n1)C(=O)c1cccc(CCC(C)(C)O)c1`, the INHIBITION was 34.1%. The figure for `CC(=O)N(Cc1ncc(C)o1)C1CCN(CCOc2ccccc2)C1` (centres undefined) is 8.31%. With `CN(Cc1ccccn1)C1CCC[C@@H]2CN(CC3CC3)C[C@H]12` (some centres undefined), the INHIBITION worked out at 22.2%. With `COCCO[C@H]1CCN(C(=O)c2cccnc2)[C@H]1Cc1cnn(C)c1`, the INHIBITION was 1.9%. Consider `Cc1cn2c(n1)CCC(NC(=O)c1[nH]nc(C)c1Br)C2` (centres undefined), for which the INHIBITION worked out at 64.7%. In the case of `COCC1c2c(cnn2C)CCN1C(=O)c1cccn1C` (centres undefined), the INHIBITION is recorded as 46.6%. For `Cc1nc(NCC2CC2)nc2c1COCC21CCN(C(=O)C(C)(C)C)C1` (centres undefined), the INHIBITION is 49.7%. The figure for `CN(C)S(=O)(=O)N1CCN(C(=O)c2cc(-c3ccccc3)[nH]n2)CC1` is 18.5%; for `Cc1nc(CN(C)C2CCN(Cc3ccc(Cl)s3)C2)no1` (centres undefined) it is -35.7%. Take `O=C1CC2(CCN(Cc3ccncc3)C2)CN1c1ccc2c(c1)OCO2` (centres undefined): the INHIBITION stood at 31.1%. Take `Cc1ccc(CN2CCC3(CC2)CC(N2CCN(C)CC2)CO3)s1` (centres undefined): the INHIBITION is given as 47.4%. The figure for `CC(C)(C)CN(CCC#N)Cn1cc(Cl)cn1` is 40.7%; for `COc1ccsc1C(=O)N1CCCC(n2nc(C)cc2C)C1` (centres undefined) it is -5.25%.
